Assay results as given in PubChem BioAssay AID1159580 (chemical genetic matrix, 2015).
In all, about 5,500 compounds went through this assay and about 2,000 (36%) were called active. Inconclusive results (about 18%) are left out. Rule as the data show it: active = normalized growth mostly below about 0.91 (no sharp cut-off); inconclusive = no clear call, values can overlap the other calls; inactive = mostly above about 0.92. The list shows a part of the results.

Assay: chemical genetic growth profiling, strain panel (AID 1159580);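 also: tested at 20 µM; growth read once vehicle control cultures reached saturation at 30 °C; 1 = growth at the plate median or of vehicle wells; lower values mean less growth of the strain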
Settings: S. cerevisiae deletion strains, growth OD
[1] = locus YDL101C, strain DUN1, hits give low values
[2] = locus YHR030C, strain SLT2, hits give low values
[3] = locus YHR079C, strain IRE1, hits give low values
[4] = locus YJL095W, strain BCK1, hits give low values
[5] = locus YJR066W, strain TOR1, hits give low values
[6] = locus YLR113W, strain HOG1, hits give low values
[7] = locus YNL183C, strain NPR1, hits give low values
[8] = locus YOR231W, strain MKK1, hits give low values
[9] = locus YPL256C, strain CLN2, hits give low values

Measured: normalized growth

CC(C)Sc1c(Cl)cccc1NC(=O)Nc1ccccc1
active: [2] 0.666 | [6] 0.765 | [9] 0.803
inactive: locus YAR019C, strain CDC15, hits give low values 0.971 | locus YBL105C, strain PKC1, hits give low values 0.97 | locus YBR135W, strain CKS1, hits give low values 0.96 | locus YBR136W, strain MEC1, hits give low values 0.959 | locus YBR160W, strain CDC28, hits give low values 0.962 | locus YDL017W, strain CDC7, hits give low values 0.968 | locus YDL028C, strain MPS1, hits give low values 0.962 | [1] 0.976 | locus YDL108W, strain KIN28, hits give low values 0.966 | locus YDL132W, strain cdc53, hits give low values 0.974 | locus YDL214C, strain PRR2, hits give low values 0.871 | locus YDR052C, strain DBF4, hits give low values 0.973 | locus YDR054C, strain cdc34, hits give low values 0.959 | locus YDR226W, strain ADK1, hits give low values 0.976 | locus YDR477W, strain SNF1, hits give low values 0.867 | locus YER123W, strain YCK3, hits give low values 0.813 | locus YER133W, strain GLC7, hits give low values 0.899 | locus YFL009W, strain cdc4, hits give low values 0.97 | locus YFL029C, strain CAK1, hits give low values 0.964 | locus YFR003C, strain YPI1, hits give low values 0.957 | locus YFR019W, strain FAB1, hits give low values 0.872 | locus YFR028C, strain CDC14, hits give low values 0.963 | locus YGR040W, strain KSS1, hits give low values 0.843 | locus YGR052W, strain FMP48, hits give low values 0.937 | locus YGR092W, strain DBF2, hits give low values 0.836 | [3] 0.898 | locus YHR082C, strain KSP1, hits give low values 0.858 | locus YHR205W, strain SCH9, hits give low values 0.788 | locus YIL147C, strain SLN1, hits give low values 0.964 | [4] 0.803 | locus YJL128C, strain PBS2, hits give low values 0.966 | locus YJL157C, strain FAR1, hits give low values 0.895 | locus YJR016C, strain ILV3, hits give low values 0.97 | locus YJR066W, strain TOR1 (second series), hits give low values 0.915 | [5] 0.835 | locus YKL048C, strain ELM1, hits give low values 0.874 | locus YKL067W, strain YNK1, hits give low values 0.892 | locus YKL101W, strain HSL1, hits give low values 0.891 | locus YKL193C, strain SDS22, hits give low values 0.963 | locus YKL203C, strain TOR2, hits give low values 0.891 | locus YLR133W, strain CKI1, hits give low values 0.857 | locus YLR403W, strain SFP1, hits give low values 0.863 | locus YML070W, strain DAK1, hits give low values 0.869 | locus YMR001C, strain CDC5, hits give low values 0.967 | locus YMR205C, strain PFK2 (second series), hits give low values 0.863 | locus YMR277W, strain FCP1, hits give low values 0.962 | locus YNL006W, strain LST8, hits give low values 0.975 | locus YNL020C, strain ARK1, hits give low values 0.861 | locus YNL161W, strain CBK1, hits give low values 0.975 | [7] 0.827 | locus YNL207W, strain RIO2, hits give low values 0.965 | locus YNL222W, strain SSU72, hits give low values 0.964 | locus YNL307C, strain MCK1 (second series), hits give low values 0.771 | locus YOL078W, strain AVO1, hits give low values 0.964 | locus YOL136C, strain PFK27, hits give low values 0.86 | locus YOR061W, strain CKA2, hits give low values 0.895 | locus YOR119C, strain RIO1, hits give low values 0.935 | [8] 0.883 | locus YOR329C, strain SCD5, hits give low values 0.966 | locus YPL031C, strain PHO85, hits give low values 0.853 | locus YPL153C, strain RAD53, hits give low values 0.867 | locus YPL204W, strain HRR25, hits give low values 0.839 | locus YPL209C, strain IPL1, hits give low values 0.973 | locus YPR025C, strain CCL1, hits give low values 0.961 | locus YPR106W, strain ISR1, hits give low values 0.964 | locus YPR111W, strain DBF20, hits give low values 0.951 | strain NNK1, hits give low values 0.942 | strain TSCII, hits give low values 0.963

O=C1NCCN=C(c2ccccc2)c2ccccc21
inactive: locus YAL013W, strain DEP1, hits give low values 0.999 | locus YBR229C, strain ROT2, hits give low values 1 | locus YCL061C, strain MRC1, hits give low values 0.99 | [1] 0.984 | locus YDL134C, strain PPH21, hits give low values 1.01 | locus YDR150W, strain NUM1, hits give low values 0.911 | locus YEL061C, strain CIN8, hits give low values 0.995 | locus YGR078C, strain PAC10, hits give low values 0.99 | [2] 1.03 | locus YHR087W, strain rtc3, hits give low values 0.999 | locus YJL187C, strain SWE1, hits give low values 0.997 | locus YJR043C, strain POL32, hits give low values 0.995 | locus YJR075W, strain HOC1, hits give low values 1.01 | locus YLR039C, strain RIC1, hits give low values 0.985 | locus YLR058C, strain SHM2 (second series), hits give low values 0.998 | locus YLR085C, strain ARP6, hits give low values 1.01 | locus YLR262C, strain YPT6, hits give low values 0.968 | locus YML094W, strain GIM5, hits give low values 0.98 | locus YMR219W, strain ESC1, hits give low values 0.999 | locus YMR263W, strain SAP30, hits give low values 0.973 | locus YMR307W, strain GAS1, hits give low values 0.994 | locus YNL153C, strain GIM3, hits give low values 0.99 | locus YNL298W, strain CLA4 (second series), hits give low values 1.01 | locus YNL322C, strain KRE1, hits give low values 0.994 | locus YNR030W, strain Alg12, hits give low values 1 | locus YOL006C, strain TOP1, hits give low values 1 | locus YPL055C, strain LGE1, hits give low values 0.956 | locus YPL241C, strain CIN2, hits give low values 0.976 | locus YPR135W, strain CTF4, hits give low values 1.01

CC(=O)c1ccc[nH]1
inactive: locus YAL021C, strain ccr4, hits give low values 1.01 | locus YAL026C, strain drs2, hits give low values 1 | locus YAL030W, strain snc1, hits give low values 0.997 | locus YBL061C, strain skt5, hits give low values 0.996 | locus YBR009C, strain hhf1, hits give low values 1.02 | locus YBR023C, strain chs3, hits give low values 0.998 | locus YBR171W, strain sec66, hits give low values 1.01 | locus YBR231C, strain swc5, hits give low values 1 | locus YBR279W, strain paf1, hits give low values 1.01 | locus YCL011C, strain gbp2, hits give low values 1 | locus YCL016C, strain dcc1, hits give low values 0.997 | locus YCL069W, strain vba3, hits give low values 1 | locus YCR088W, strain abp1, hits give low values 1.01 | locus YDL005C, strain med2, hits give low values 0.99 | locus YDL040C, strain nat1, hits give low values 0.998 | locus YDR001C, strain nth1, hits give low values 1 | locus YDR069C, strain doa4, hits give low values 1.01 | locus YDR137W, strain rgp1, hits give low values 0.98 | locus YDR159W, strain sac3, hits give low values 0.975 | locus YDR195W, strain ref2 0.979 | locus YDR297W, strain sur2, hits give low values 1.01 | locus YDR334W, strain swr1, hits give low values 0.995 | locus YDR335W, strain msn5, hits give low values 0.993 | locus YDR392W, strain spt3, hits give low values 1.01 | locus YEL003W, strain gim4, hits give low values 0.998 | locus YEL037C, strain rad23, hits give low values 1 | locus YEL061C, strain CIN8 (second series), hits give low values 1.01 | locus YER015W, strain faa2, hits give low values 1 | locus YER016W, strain bim1, hits give low values 0.995 | locus YER111C, strain swi4, hits give low values 0.994 | locus YER155C, strain BEM2 (second series), hits give low values 0.994 | locus YFR010W, strain ubp6, hits give low values 1 | locus YGL167C, strain pmr1, hits give low values 0.988 | locus YGL173C, strain kem1, hits give low values 0.998 | locus YGL227W, strain vid30, hits give low values 0.996 | locus YGL240W, strain doc1, hits give low values 1 | locus YGL253W, strain hxk2, hits give low values 1 | locus YHR013C, strain ard1, hits give low values 1.01 | locus YHR027C, strain rpn1, hits give low values 0.991 | [2] 1 | [3] 0.992 | locus YHR142W, strain chs7, hits give low values 1 | locus YJL092W, strain hpr5, hits give low values 0.992 | locus YJL095W, strain BCK1 (second series), hits give low values 0.988 | [4] 0.988 | locus YJL115W, strain asf1, hits give low values 0.993 | locus YJL129C, strain trk1, hits give low values 0.988 | locus YJL154C, strain vps35, hits give low values 0.996 | locus YJL164C, strain tpk1, hits give low values 1.01 | locus YJL166W, strain qcr8, hits give low values 1.01 | [5] 0.942 | locus YKL160W, strain elf1, hits give low values 1 | locus YKR026C, strain gcn3, hits give low values 0.998 | locus YKR091W, strain srl3, hits give low values 0.999 | locus YLL001W, strain dnm1, hits give low values 1.01 | locus YLL026W, hits give low values 1 | locus YLL041C, strain sdh2, hits give low values 1 | locus YLR027C, strain aat2, hits give low values 1 | [6] 1 | locus YLR221C, strain rsa3, hits give low values 1.01 | locus YLR258W, strain gsy2, hits give low values 1.01 | locus YLR262C, strain YPT6 (second series), hits give low values 1.03 | locus YLR320W, strain mms22, hits give low values 1 | locus YLR342W, strain FKS1, hits give low values 0.999 | locus YLR357W, strain rsc2, hits give low values 0.971 | locus YLR370C, strain arc18, hits give low values 0.994 | locus YLR384C, strain iki3, hits give low values 0.997 | locus YML120C, strain ndi1, hits give low values 1.01 | locus YMR058W, strain fet3, hits give low values 0.997 | locus YMR125W, strain sto1, hits give low values 0.997 | locus YMR129W, hits give low values 0.996 | locus YMR205C, strain PFK2, hits give low values 1.01 | locus YMR231W, strain pep5, hits give low values 1 | locus YNL071W, strain lat1, hits give low values 1 | [7] 0.902 | locus YNL209W, strain ssb2, hits give low values 1.01 | locus YNL248C, strain rpa49, hits give low values 0.98 | locus YNL322C, strain KRE1 (second series), hits give low values 0.986 | locus YNR049C, strain mso1, hits give low values 1.01 | locus YOR001W, strain rrp6, hits give low values 1 | locus YOR070C, strain gyp1, hits give low values 1.01 | locus YOR080W, strain dia2, hits give low values 1 | locus YOR083W, strain WHI5, hits give low values 1 | locus YOR106W, strain vam3, hits give low values 0.985 | [8] 1.02 | locus YOR265W, strain rbl2, hits give low values 1.02 | locus YOR270C, strain vph1, hits give low values 1.01 | locus YOR290C, strain snf2, hits give low values 0.992 | locus YPL051W, strain arl3, hits give low values 1.02 | locus YPL078C, strain atp4, hits give low values 1.01 | locus YPL106C, strain sse1, hits give low values 0.978 | locus YPL240C, strain hsp82, hits give low values 0.994 | [9] 0.99
